rat GALR2 agon: agonists of rat galanin receptor 2 (GALR2); O08726; cell-based GALR2 agonist screen; activation, % at 10 µM; 16,000 tested, 0.5% active; AID 833; in the data active = activation above about 15%
TLR4-MyD88 inh: inhibitors of human TLR4-MyD88 binding. O00206. Cell-based TLR4-MyD88 binding inhibition assay. inhibition, % at 10 µM. 16,000 tested, 0.06% active; in the data active = inhibition above about 45%
S1P1 ag: S1P1 (human) receptor agonism; P21453; S1P1 agonist cell-based reporter assay; activation, % at 4.5 µM; 16,000 tested, 1.5% active; AID 1044; in the data active = activation above about 80%
Target sequence (P21453 whole entry, looked up): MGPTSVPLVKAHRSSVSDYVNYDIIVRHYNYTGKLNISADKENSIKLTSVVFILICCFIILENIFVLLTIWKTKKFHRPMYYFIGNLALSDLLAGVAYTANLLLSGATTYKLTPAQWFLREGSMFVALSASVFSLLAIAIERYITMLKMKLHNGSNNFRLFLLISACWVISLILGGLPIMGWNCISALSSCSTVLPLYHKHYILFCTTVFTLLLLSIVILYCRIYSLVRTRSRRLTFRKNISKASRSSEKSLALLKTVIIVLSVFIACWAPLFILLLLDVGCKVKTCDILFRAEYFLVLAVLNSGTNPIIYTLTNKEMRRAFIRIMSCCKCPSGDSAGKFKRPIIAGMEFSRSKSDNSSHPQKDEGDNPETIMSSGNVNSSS
KOR antag MB: blocks the human kappa opioid receptor, Maybridge compounds; P41145; OPRK1 cells, antagonist mode, fluorescence readout; inhibition, % at 9 µM; 16,000 tested, 0.4% active; in the data active = inhibition above about 50%
* = called active by the depositor; nt = no result given. Compounds with a hit are over-represented: about 2.1% of the library has one in this group of screens.

SMILES	rat GALR2 agon	TLR4-MyD88 inh	S1P1 ag	KOR antag MB
O=C(Cc1ccccc1)NC1=NCCS1	-5	3	-9	0
CCOC(=O)c1cc(NC(=O)Nc2cccc(Cl)c2)ccc1Oc1cncc(Cl)c1	-12	-1	80*	20
N#Cc1cnn(-c2ccccc2)c1NC(=O)CN1CCCCC1	-6	4	-10	13
COc1ccc(C(=O)Nc2ccc(N3CCN(c4ncccc4C(F)(F)F)CC3)nc2)cc1	-6	-12	93*	9
O=S(=O)(CC(O)Cn1ccc(C(F)(F)F)n1)c1ccc(Cl)cc1 (centres undefined)	-7	4	-22	4
CCOC(=O)COc1nc(-c2cccs2)cc(-c2ccco2)c1C#N	-8	1	-16	-26
CSc1sc(C(=O)NNC(=O)Nc2ccc(Cl)cc2)c2c1C1(CCC2)SCCS1	-7	-8	-13	-20
O=C(c1cnn(-c2ccc(Cl)cc2)c1C(F)(F)F)N1CCN(c2ncnc3ccsc23)CC1	-6	6	97*	80*
C=C(c1ccccc1O)n1ccnc1	-7	-7	-8	-4
Cc1c(C(=O)Cn2ccnc2)sc2ccc(Cl)cc12	-11	2	104*	-14
NC1=NNC(=O)/C1=C\c1cc([N+](=O)[O-])ccc1N1CCOCC1	25*	-9	-3	11
COC(=O)C1=CN2c3ccccc3SC2(C(=O)OC)C(C(=O)OC)=C1C(=O)OC (centres undefined)	-5	nt	99*	-9
N#CCS(=O)(=O)c1ccccn1	-6	3	-7	10
CCCCCC[n+]1ccccc1/C=C/c1ccc(N(C)C)cc1	-14	64*	113*	72*
Cc1cc(-c2nnc(-c3cccc(C(F)(F)F)c3)o2)no1	-3	-1	80*	18
N#CCOc1nc(-c2ccccc2)cc(-c2ccco2)c1C#N	22*	0	-50	-22
O=C(Cc1csc2ccc(Cl)cc12)OCc1ccccc1	-9	-33	-8	-1
CNc1nnc(SCc2csc3ccccc23)s1	-6	13	118*	2
O=C(NC(=O)N1CCOCC1)c1ccc([N+](=O)[O-])s1	2	14	89*	3
Nc1sc(-c2ccccc2)cc1C(=O)N/N=C/c1ccccc1Cl	-5	-5	16	-8
CSc1sc(C(=O)NC(=O)Nc2ccc(Cl)cc2)c2c1-c1nocc1CC2	-3	-3	108*	68*
O=C(NC(=O)N1CCOCC1)c1nnc(-c2ccccc2)o1	-5	-3	-17	9
O=C1NCCN1CCNS(=O)(=O)c1ccc(S(=O)(=O)c2ccccc2)s1	5	16	84*	0
CCN(c1ccccc1)S(=O)(=O)c1cc([N+](=O)[O-])ccc1N	-7	1	100*	12
C#CCOC(=O)Nc1cnc(Oc2c(Cl)cccc2Cl)c(C(F)(F)F)c1	-10	1	99*	12
SMILES	rat GALR2 agon	TLR4-MyD88 inh	S1P1 ag	KOR antag MB
Cc1cc(C(=O)Nc2c(-c3ccccc3)c(C(F)(F)F)nn2C)no1	-6	-12	-1	13
COc1ccc(-n2ncc(NC(=O)N3CCOCC3)c2C)cc1	-4	-3	-3	-15
COC(=O)c1ccccc1-n1cccc1C(=O)OC	-3	4	-1	3
COC(=O)c1cnn(-c2ccc(F)cc2F)c1/C=N/OC(=O)Nc1ccc(Cl)cc1	-3	-3	-26	-4
Nc1cnc(Oc2c(Cl)cccc2Cl)c(C(F)(F)F)c1	-5	10	86*	0
CC1=NN(c2ccccc2)C(=O)/C1=C/c1c(C)[nH]n(-c2ccccc2)c1=O	-7	-3	-1	1
COc1ccc(C(C)=O)cc1CSC1=NCN(C)CN1	-6	8	15	15
Cn1nc(-c2ccc(Cl)cc2)cc1NS(=O)(=O)c1cccc2nonc12	-5	-13	4	12
O=C(c1cc2ccccc2s1)N1CCN(C(c2ccccc2)c2ccccc2)CC1	-1	-1	83*	-19
NNC(=O)c1cnn(-c2ccc(Cl)cc2)c1C(F)(F)F	-1	-7	-22	-5
N#CC(C#N)=NNc1ccc2c(c1)OCCO2	-12	7	94*	1
O=C(/C(=C\c1ccccc1)n1ccnc1)c1ccccc1OCc1ccccc1	-9	-1	121*	-10
Cc1c(C(=O)CC#N)sc2ccc(Cl)cc12	-7	4	-8	-4
CN(C)/C=N/C(=S)Nc1cccc(Cl)c1	-7	-7	2	1
COC(=O)c1scc(NS(=O)(=O)c2ccccc2)c1C(=O)OC	-8	1	2	3
O=[N+]([O-])c1ccc(N2CCSCC2)cc1Oc1nc2c(Cl)cc(Cl)cc2s1	-7	3	-2	8
Cn1nc(C(F)(F)F)c(-c2ccccc2)c1N1C(=O)C2C3C=CC(C3)C2C1=O (centres undefined)	-6	6	86*	-36
